Measurements published in PubChem BioAssay (NCATS).
Results filed as inconclusive are left out. Active and inactive are the calls of the source. Unless noted, calls come from the whole dose curve; as a rule, active = well fitted curve in the direction sought with a large enough effect; inconclusive = small, poorly fitted or top-dose-only effect, or another doubt; inactive = no such curve, though single readings can be large; an effect the other way counts as inactive or inconclusive.

Columns and labels:
[1] = biological target: Cytochrome P450 3A4 (Homo sapiens) (UniProt P08684); test: qHTS Assay for Activators of Cytochrome P450 3A4 (AID 885); note: nearly all actives have a fitted effect of over 65% in size; note: potency is the fitted concentration of half-maximal effect
Sequence of Cytochrome P450 3A4 (Homo sapiens) (P08684 whole entry, looked up): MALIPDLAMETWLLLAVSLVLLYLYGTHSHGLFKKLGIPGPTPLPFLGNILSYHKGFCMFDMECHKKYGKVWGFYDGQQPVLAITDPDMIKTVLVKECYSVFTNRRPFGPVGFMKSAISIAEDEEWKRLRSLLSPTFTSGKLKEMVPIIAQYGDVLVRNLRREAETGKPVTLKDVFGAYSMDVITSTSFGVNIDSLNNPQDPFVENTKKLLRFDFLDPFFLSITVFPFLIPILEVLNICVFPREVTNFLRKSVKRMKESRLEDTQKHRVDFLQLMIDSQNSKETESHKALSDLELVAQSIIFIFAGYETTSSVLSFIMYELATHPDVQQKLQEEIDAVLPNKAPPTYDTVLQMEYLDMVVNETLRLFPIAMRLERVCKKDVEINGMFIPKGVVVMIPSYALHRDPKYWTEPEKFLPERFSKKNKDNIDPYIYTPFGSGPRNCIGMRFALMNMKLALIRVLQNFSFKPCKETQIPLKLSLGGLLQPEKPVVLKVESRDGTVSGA
Method in brief: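 Luminescent readout of luciferin formed from 25 uM Luciferin-PPXE (KM level) by 20 nM CYP3A4 in 200 mM KPO4, with 60 min NADPH-driven reaction at room temperature after 10 min compound exposure. Ketoconazole (57 uM) defined 100% inhibition.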

[2] = tested on: AA1029; test: qHTS profiling for inhibitors of Plasmodium falciparum proliferation (AID 504749); note: nearly all actives have a fitted effect of over 60% in size; note: potency is the fitted concentration of half-maximal effect; settings: P. falciparum in erythrocytes, SYBR Green DNA, 72 h; series mostly up to 12.8 µM
Method in brief: (§1)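 SYBR Green fluorescence (ex 485 nm, em 535 nm) reports parasite DNA after 72 h compound exposure of infected red cells at 0.3% parasitemia, 2.5% hematocrit; signal normalized to 0.29 uM artemisinin and vehicle wells.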

[3] = tested on: CP185; test: as above; settings: P. falciparum in erythrocytes, SYBR Green DNA, 72 h; series mostly up to 12.8 µM
Method in brief: as §1

[4] = tested on: CP192; test: as above; settings: P. falciparum in erythrocytes, SYBR Green DNA, 72 h; series mostly up to 12.8 µM
Method in brief: as §1

[5] = tested on: CP194; test: as above; settings: P. falciparum in erythrocytes, SYBR Green DNA, 72 h; series mostly up to 12.8 µM
Method in brief: as §1

[6] = tested on: CP247; test: as above; settings: P. falciparum in erythrocytes, SYBR Green DNA, 72 h; series mostly up to 12.8 µM
Method in brief: as §1

[7] = tested on: CP256; test: as above; settings: P. falciparum in erythrocytes, SYBR Green DNA, 72 h; series mostly up to 12.8 µM
Method in brief: as §1

[8] = tested on: CP260; test: as above; settings: P. falciparum in erythrocytes, SYBR Green DNA, 72 h; series mostly up to 12.8 µM
Method in brief: as §1

[9] = tested on: CP265; test: as above; settings: P. falciparum in erythrocytes, SYBR Green DNA, 72 h; series mostly up to 12.8 µM
Method in brief: as §1

[10] = tested on: CP291; test: as above; settings: P. falciparum in erythrocytes, SYBR Green DNA, 72 h; series mostly up to 12.8 µM
Method in brief: as §1

[11] = tested on: CP297; test: as above; settings: P. falciparum in erythrocytes, SYBR Green DNA, 72 h; series mostly up to 12.8 µM
Method in brief: as §1

[12] = tested on: P93_24; test: as above; settings: P. falciparum in erythrocytes, SYBR Green DNA, 72 h; series mostly up to 12.8 µM
Method in brief: as §1

[13] = tested on: P94_40; test: as above; settings: P. falciparum in erythrocytes, SYBR Green DNA, 72 h; series mostly up to 12.8 µM
Method in brief: as §1

[14] = tested on: PAD; test: as above; settings: P. falciparum in erythrocytes, SYBR Green DNA, 72 h; series mostly up to 12.8 µM
Method in brief: as §1

[15] = tested on: PC26; test: as above; settings: P. falciparum in erythrocytes, SYBR Green DNA, 72 h; series mostly up to 12.8 µM
Method in brief: as §1

[16] = tested on: TAB109; test: as above; settings: P. falciparum in erythrocytes, SYBR Green DNA, 72 h; series mostly up to 12.8 µM
Method in brief: as §1

[17] = tested on: TAB165; test: as above; settings: P. falciparum in erythrocytes, SYBR Green DNA, 72 h; series mostly up to 12.8 µM
Method in brief: as §1

[18] = tested on: CP211; test: as above; settings: P. falciparum in erythrocytes, SYBR Green DNA, 72 h; series mostly up to 12.8 µM
Method in brief: as §1

[19] = tested on: ICS; test: as above; settings: P. falciparum in erythrocytes, SYBR Green DNA, 72 h; series mostly up to 12.8 µM
Method in brief: as §1

[20] = biological target: Mitogen-activated protein kinase 10 (Mus musculus) (UniProt Q61831); test: JNK3 AlphaScreen Assay (AID 530; active = well fitted curve in either direction with a large enough effect, not every such curve was filed as active;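 note: kinase came from lysate of stimulated human HepG2 cells; signal reports phosphorylation of biotinylated GST-cJun 1-79 at Ser73 with 10 µM ATP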)
Method in brief: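 HepG2 lysate (IL-1b/TNFa pre-activated) + biotin-GST-cJun 1-79 + anti-pSer73 cJun; cpd titration, 15 min RT; ATP 10 uM start; Tris pH 7.6, MgCl2, DTT, vanadate; beads in EDTA buffer; AlphaScreen.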

Measured: Potency

C/C1=C2N=C(/C=C3N=C(/C(C)=C4\[N-]C(C)(C5N=C1C(C)(CCC(=O)NCC(C)OP(=O)([O-])O[C@H]1C(O)C(n6cnc7cc(C)c(C)cc76)O[C@@H]1CO)C5CC(N)=O)C(C)(CC(N)=O)C4CCC(N)=O)C(C)(CC(N)=O)C\3CCC(N)=O)C(C)(C)C/2CCC(N)=O.[CH2-]C1OC(n2cnc3c(N)ncnc32)C(O)C1O.[Co] (some centres undefined)
not listed: [18] | [19] | [20]
inactive: all other assays above

COC1C=CO[C@@]2(C)Oc3c(C)c(O)c4c(O)c(c5c(nc6cc(C)ccn65)c4c3C2=O)NC(=O)/C(C)=C\C=CC(C)C(O)[C@@H](C)C(O)C(C)[C@@H](OC(C)=O)C1C (some centres undefined)
inactive: [1]
active: [2] 12.6 µM | [3] 10 µM | [4] 10.7 µM | [5] 12 µM | [18] 15.1 µM | [6] 8.91 µM | [8] 11.2 µM | [9] 11.2 µM | [10] 13.5 µM | [11] 4.26 µM | [19] 5.01 µM | [12] 3.98 µM | [13] 5.01 µM | [14] 3.16 µM | [15] 1.2 µM | [16] 11.2 µM | [17] 2.24 µM

CCCCCCCCCc1ccc(OCCOCCOCCOCCOCCOCCOCCOCCOCCO)cc1
active: [17] 7.08 µM
inactive: [2] | [3] | [4] | [8] | [9] | [10] | [13] | [16]

CC(=O)OCC(=O)[C@@]12OC3(CCCC3)OC1CC1C3CCC4=CC(=O)C=C[C@@]4(C)[C@]3(F)C(O)C[C@]12C (some centres undefined)
active: [19] 12.6 µM | [13] 12.6 µM
inactive: [3] | [4] | [5] | [18] | [7] | [10]

C=Cc1c(C)/c2[n-]/c1=C\c1[n-]c(c(CC)c1C)/C=c1\[n-]c3c(c1C)C(=O)C(C(=O)[O-])C=3c1[n-]c(c(C)c1CCC(=O)[O-])\C=2.[Cu].[Na+].[Na+] (centres undefined)
inactive: [1] | [3] | [18] | [7] | [9] | [10]

C[C@@]12CCC(=O)C=C1C=CC1C2CC[C@]2(C)C1CC[C@@]21CCC(=O)O1 (some centres undefined)
active: [1] 15.8 µM
not listed: [3] | [6] | [16] | [17] | [19] | [20]
inactive: all other assays above

N[C@@H]1C(O)OC(CO)C(O)C1O (some centres undefined)
not listed: [1] | [4] | [13] | [20]
inactive: all other assays above

Nc1nc2ncc(CNc3ccc(C(=O)NC(CCC(=O)O)C(=O)O)cc3)nc2c(=O)[nH]1 (centres undefined)
not listed: [1] | [20]
inactive: all other assays above

CCC1OC(=O)CC(O)C(C)[C@@H](O[C@@H]2OC(C)[C@H](O[C@@H]3C[C@@](C)(O)C(O)C(C)O3)C(N(C)C)C2O)[C@H](CC=O)CC(C)C(=O)/C=C/C(C)=C/[C@@H]1COC1OC(C)C(O)C(OC)[C@@H]1OC (some centres undefined)
active: [7] 1.41 µM | [8] 1.12 µM | [19] 2.82 µM | [16] 0.891 µM

C[C@@H](CN1c2ccccc2Sc2ccccc21)N(C)C
inactive: [20]

CO[C@]12C(COC(N)=O)C3=C(C(=O)C(C)=C(N)C3=O)N1CC1NC12 (some centres undefined)
active: [2] 2 µM | [3] 0.708 µM | [18] 19 µM | [6] 1.41 µM | [7] 5.01 µM | [19] 0.355 µM | [12] 1 µM | [13] 0.891 µM | [14] 0.631 µM | [16] 2.24 µM | [17] 0.447 µM

C[C@@]12C=CC(=O)C=C1CCC1C3CC(O)[C@@](O)(C(=O)CO)[C@]3(C)CC(O)[C@]12F (some centres undefined)
not listed: [1] | [20]
inactive: all other assays above

NC(CCC(=O)N[C@@H](CS)C(=O)NCC(=O)O)C(=O)O (some centres undefined)
active: [7] 8.91 µM | [8] 7.94 µM | [9] 7.94 µM | [11] 15.1 µM | [19] 1.26 µM | [12] 3.16 µM | [13] 3.55 µM | [14] 6.31 µM | [15] 12 µM | [16] 4.47 µM | [17] 3.98 µM

NC(C(=O)O)[C@@H]1CC(Cl)=NO1 (some centres undefined)
active: [2] 1 µM | [3] 2.82 µM | [4] 3.38 µM | [5] 3.38 µM | [18] 2.69 µM | [6] 3.16 µM | [7] 2.82 µM | [8] 0.891 µM | [9] 3.16 µM | [10] 2.13 µM | [11] 3.38 µM | [19] 0.891 µM | [12] 1 µM | [13] 1.12 µM | [14] 0.708 µM | [15] 1.9 µM | [16] 1 µM | [17] 1 µM

CC(C)Oc1ccc2c(=O)cc(-c3ccccc3)oc2c1
not listed: [1] | [11] | [12] | [20]
inactive: all other assays above

Nc1ccn([C@@H]2O[C@H](CO)[C@@H](OP(=O)(O)O)[C@H]2O)c(=O)n1
inactive: [1]

O=C1c2ccccc2C(=O)c2c(O)c(O)cc(O)c21
inactive: [1]

C[C@H]1C[C@]2(O[C@@H]2C)C(=O)O[C@@H]2CCN(C)C/C=C(/COC(=O)[C@]1(C)O)C2=O
inactive: [1]

COc1cc(OC)c2c(=O)c(O)c(-c3ccc(OC)c(OC)c3)oc2c1
inactive: [1]

COc1cccc2c1CCC1CC(=O)CC[C@@]21C (some centres undefined)
inactive: [1]

C=C1C(C2(C)C=CC(=O)C(C)(C)C2CC(=O)OC)CC[C@@]2(C)C(c3ccoc3)OC(=O)C3OC132 (some centres undefined)
inactive: [1]

Cc1cc(=O)c2c(O)cc(O)c(C)c2o1
inactive: [1]

CCOC(=O)c1c(C)cc(O)cc1O
inactive: [1]

OC/C=C/c1ccc(O)c(O)c1
inactive: [1]

O=c1cc(-c2ccc(O)cc2)oc2ccc(O)cc12
inactive: [1]

COc1ccc(-c2c(O)c3c(OC)c4c(cc3oc2=O)OC(C)(C)C=C4)cc1
inactive: [1]

COC(=O)CC1C(C)(C)C(O)C2CC3=C4C=C(OC)OC(c5ccoc5)[C@]4(C)CCC3[C@@]1(C)C2=O (some centres undefined)
inactive: [1]

CC(=O)OC1CC(O)C(C)(C)C2CC(OC(C)=O)[C@]3(C)C(CC[C@@]4(C)C(c5ccoc5)OC(=O)C5OC534)[C@]12C (some centres undefined)
inactive: [1]

COc1ccc2c(c1)OCC(Cc1ccc(OC)c(OC)c1)C2O (centres undefined)
inactive: [1]

COc1ccc2c(c1OC)C(=O)O[C@H]2C1c2c(cc3c(c2OC)OCO3)CCN1C (some centres undefined)
inactive: [1]

CC[C@H](C)[C@H](NC(=O)OCC1c2ccccc2-c2ccccc21)C(=O)O
inactive: [1]

COC1C[C@@H](O[C@@H]2C(C)C(=O)OC(C)C(C)C(O)C(C)C(=O)[C@@]3(CO3)CC(C)C(OC3OC(C)CC(N(C)C)C3O)C2C)OC(C)[C@@H]1O (some centres undefined)
inactive: [1]

C/C=C(/C)C(=O)OC1Cc2c(ccc3ccc(=O)oc23)OC1(C)C (centres undefined)
active: [1] 15.8 µM

COC(=O)CC1C(C)(C)C(OC(C)=O)C2CC3C4CC(=O)OC(c5ccoc5)[C@]4(C)CCC3[C@@]1(C)C2=O (some centres undefined)
inactive: [1]
